Screening results as filed in PubChem.
TMEM16A act: activates or potentiates the mouse TMEM16A chloride channel; Q8BHY3; HEK293 TMEM16A/YFP-H148Q/I152L, iodide quench fluorescence; stronger effect = lower value; B-score at 10 µM; 340,000 compounds, 0.3% hits; AID 623877;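 active means fluorescence-ratio B-score plate-corrected deviation score at least 3 library SD below zero, with starting fluorescence score within 5 deviations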;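 further: channel opened by trigger with iodide after compound preincubation; score built on the fluorescence ratio of max minus min over baseline; more negative score means more quench and so TMEM16A activation or potentiation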
TLR4-MyD88 BLA: TLR4-MyD88 interaction inhibition in cells; O00206+Q99836; HeLa CL3-4 TLR4/MyD88 BLA complementation, FRET ratio; inhibition, % at 8.4 µM; 200,000 compounds, 0.18% hits; in the data active means inhibition above about 25%;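 further: 0% = vehicle and 100% = reference inhibitor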
TMEM16A inh: inhibitors of mouse TMEM16A calcium-activated chloride channel; Q8BHY3; HEK293 TMEM16A/YFP iodide influx fluorescence, ionomycin; normalized B-score (activity score, 25-100; higher = stronger inhibition) at 10 µM; 310,000 compounds, 1.2% hits;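 active means ratio plate-corrected score three or more library SD toward inhibition, starting fluorescence score within five deviations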;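 further: score derived from kinetic fluorescence span divided by baseline fluorescence per well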
TLR9-MyD88 block: inhibitors of human TLR9-MyD88 binding. Q9NR96+Q99836. AID 504734. CHO BLA complementation TLR9-MyD88, CCF4 FRET ratio. inhibition, % at 4.98 µM. 340,000 compounds, 0.21% hits;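 active means inhibition above the mean over all tested compounds plus 3 SD, cut at about 21% in these data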;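 further: 0% = DMSO only wells and 100% = clavulanate BLA inhibitor control wells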
NOD2-RIPK2 inh: inhibitors of human NOD2-RIPK2 interaction | O43353 | CHO BLA complementation NOD2-RIPK2, CCF4 ratio | inhibition, % at 4.98 µM | 360,000 compounds, 0.38% hits; in the data active means inhibition above about 21%;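 further: 0% = vehicle only and 100% = reference blocker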
GRK2 aptamer HTS: human GRK2 inhibition via aptamer displacement | bead flow cytometry, FAM-aptamer displacement from GRK2 | P25098 | 330,000 compounds, 0.59% hits | inhibition of aptamer binding, % at 10 µM;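 active means inhibition of aptamer binding above 40%, roughly 3 SD of noise, on plates passing a quality check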;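 further: median bead fluorescence of bound FAM aptamer so fluorescent compounds give negative values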
NOD2 RIPK2 conf: confirmation of human NOD2-RIPK2 interaction inhibitors; shares compounds with NOD2-RIPK2 inh; CHO cells, NOD2-RIPK2 BLA complementation, CCF4 FRET; inhibition, % at 4.98 µM; 1,200 compounds, 70% hits; AID 624370;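 active means mean inhibition across replicates above a set limit taken from the earlier primary screen, cut at about 21% in these data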;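 further: 0% = DMSO-only wells and the high end = clavulanate BLA-blocked wells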
BLA counter: NOD2-RIPK2 counterscreen BLA reporter activity. inhibition, % at 4.98 µM. CHO BLA reporter, CCF4 FRET ratio. AID 624371. 1,200 compounds, 57% hits. shares compounds with NOD2-RIPK2 inh;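 active means mean inhibition above the low-control mean inhibition plus three low-control SD, cut at about 11% in these data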;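 further: 0% = DMSO only wells and 100% = clavulanate high control wells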
Active calls of the source: *; i = inactive; . = no result shown. The list is not random: actives were taken first. Their share in the collection is about 2.2%.

SMILES | TMEM16A act | TLR4-MyD88 BLA | TMEM16A inh | TLR9-MyD88 block | NOD2-RIPK2 inh | GRK2 aptamer HTS | NOD2 RIPK2 conf | BLA counter
COC(=O)c1cnn(-c2ccccc2)c1/C=N/NC(=S)Nc1ccc(Cl)cc1 | i | . | i | . | -15 | 2 | . | .
CC(=O)ON=C1C=CC(=C(C#N)c2ccccc2)C=C1 | . | . | . | . | 26* | . | 35* | 8
COc1ccc(OC)c2sc(N(CCCN(C)C)C(=O)CCS(=O)(=O)c3ccccc3)nc12 | i | . | i | 16 | 41* | 0 | 54* | 5
CCCC(/C=C/c1ccc(OC(C)=O)cc1)=C1/c2ccccc2C(=O)N1c1ccccc1 | i | . | . | 13 | 25* | 0 | 20 | 28*
COc1ccc(S(=O)(=O)Nc2cccc(S(=O)(=O)N3CCCCCC3)c2)cc1 | i | 1 | i | 3 | -7 | 1 | . | .
CCN(CC)C(=O)COc1c(-c2ccco2)oc2ccccc2c1=O | i | . | i | -12 | -13 | 2 | . | .
C(#CC12CC3CC(CC(C3)C1)C2)CN1CCOCC1 | i | 1 | i | -4 | -7 | 3 | . | .
CCOC(=O)/C=c1/s/c(=C/c2ccc3cc(OC)ccc3c2)c(=O)n1CC(=O)NCc1ccc2c(c1)OCO2 | i | . | . | -4 | 25* | . | 44* | 53*
CC(Sc1ccc(S(=O)(=O)N2CCOCC2)cc1[N+](=O)[O-])C(=O)O (centres undefined) | i | -1 | i | -12 | 37* | 1 | -2 | -5
CCOC(=O)c1csc(NC(=O)c2ccc(S(=O)(=O)N(C)C)cc2)n1 | i | -4 | i | 3 | -4 | 0 | . | .
CCOC(=O)C1(C)CCN1C(=O)/C=C/c1ccccc1 (centres undefined) | . | . | . | . | 21* | . | 2 | -1
Cc1ccc(S(=O)(=O)N2CCN(c3nc(-c4cccs4)nc4ccccc34)CC2)cc1 | . | . | . | . | 5 | . | . | .
CC(=O)c1ccc(S(=O)(=O)N(C)CC(=O)NCc2ccco2)cc1 | i | . | . | -5 | -6 | 2 | . | .
Cc1c(NC(=S)NC(NC(=O)C(C)(C)C)C(Cl)(Cl)Cl)c(=O)n(-c2ccccc2)n1C (centres undefined) | i | -18 | i | -1 | 25* | 0 | 1 | -1
CCc1cccc(CC)c1N1C(=O)C2=C(SCCCS2)C1=O | . | . | . | 16 | 40* | . | 35* | 38*
COC(=O)CSc1nnc([C@H](Cc2ccccc2)NC(=O)OC(C)(C)C)o1 | i | -1 | i | -8 | -10 | 2 | . | .
Cc1cc(=O)n2nc(N3CCCC(C(=O)N4CCc5ccccc54)C3)sc2n1 (centres undefined) | i | 1 | i | -3 | -14 | 0 | . | .
O=[N+]([O-])c1ccc2c(c1)Cc1cc(F)ccc1-2 | i | . | . | -5 | -17 | . | . | .
CC(=O)c1ccc(OCCCC(=O)Nc2ccc(C)c(S(=O)(=O)N3CCCCC3)c2)cc1 | i | . | . | -8 | 36* | . | -7 | -7
Cc1ccc(NC(=O)C2=C(c3ccccc3)S(=O)(=O)CCS2(=O)=O)cc1 | i | 14 | i | 9 | 56* | 3 | 78* | 10
CCCCCNC(=O)C(c1ccnc2ccccc12)n1c(=O)c(-c2cc3ccccc3[nH]2)nc2ccccc21 (centres undefined) | . | . | . | . | 51* | . | 46* | 67*
CN(C)CCC(=O)N1C/C(=C/c2ccccc2)C(=O)/C(=C\c2ccccc2)C1 | i | . | . | 3 | 61* | . | 55* | -1
